# Data taken from article PMC5540273 (PLoS ONE, 2017).
# Key:
# Settings in all cases: concentration: 1 μM, replicates: in singlicate; n = 1
# [1] = tested on: PLK2
# [2] = tested on: PLK3
# [3] = tested on: PLK4
# [4] = tested on: PRKCD
# [5] = tested on: PRKCE
# [6] = tested on: PRKCH
# [7] = tested on: PRKCI
# [8] = tested on: PRKCQ
# [9] = tested on: PRKD1
# [10] = tested on: PRKD2
# [11] = tested on: PRKD3
# [12] = tested on: PRKG1
# [13] = tested on: PRKG2
# [14] = tested on: T1, PRKR
# T1 construct: gene EIF2AK2
# [15] = tested on: PRKX
# [16] = tested on: PRP4
# [17] = tested on: T2, PYK2
# T2 construct: gene PTK2B
# [18] = tested on: QSK
# [19] = tested on: RAF1
# [20] = tested on: RET
# 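Note: KINOMEscan kinase panel screen.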
Structure (SMILES),%Inh [1],%Inh [2],%Inh [3],%Inh [4],%Inh [5],%Inh [6],%Inh [7],%Inh [8],%Inh [9],%Inh [10],%Inh [11],%Inh [12],%Inh [13],%Inh [14],%Inh [15],%Inh [16],%Inh [17],%Inh [18],%Inh [19],%Inh [20]
COc1cccc(C(=O)Nc2cccc(Oc3ccc4nc(NC(=O)C5CC5)cn4n3)c2)c1,0%,14%,5%,25%,0%,0%,40%,0%,0%,44%,15%,0%,21%,0%,2%,0%,9%,0%,96.8%,100%
c1ccc(Oc2ccc(Nc3ccnc4cc(-c5ccc(CNCCN6CCOCC6)o5)ccc34)cc2)nc1 [GW567145],0%,0%,43%,0%,12%,4%,39%,4%,0%,13%,23%,1%,2%,0%,0%,36%,0%,17%,2%,5%
Cc1ccc(C)c(NC(=O)NC2CCN(c3ccnc(Nc4ccc(F)cc4)n3)C2)c1 (centres unmarked) [GSK1379720],0%,0%,0%,0%,15%,0%,13%,0%,0%,0%,0%,0%,0%,0%,4%,51%,19%,13%,14%,0%
O=C(Nc1n[nH]c2cc(-c3ccoc3)ccc12)C1CC1 [SB-738481],3%,12%,10%,4%,12%,0%,0%,0%,0%,0%,0%,0%,14%,0%,0%,0%,9%,11%,0%,0%
COc1ccc(Nc2nccc(NCCNC(=O)c3cc4ccccc4s3)n2)cc1 [GSK1379896],0%,0%,0%,0%,2%,0%,25%,9%,0%,0%,0%,0%,0%,0%,16%,17%,0%,2%,9%,25%
Cl.Cl.NCC(C(=O)Nc1cc(Br)c(-c2ccnc3[nH]ccc23)s1)c1ccccc1 (centres unmarked) [GSK1269851],16%,2%,0%,70%,58%,63%,26%,73%,0%,0%,41%,94.6%,86%,0%,88%,83%,2%,15%,0%,32%
Cl.NC(=O)c1cccc(Nc2nccc(Nc3ccc(Oc4c(Cl)cccc4Cl)c(Cl)c3)n2)c1 [GW659009],0%,30%,0%,0%,0%,0%,0%,0%,0%,0%,21%,0%,0%,0%,0%,20%,0%,0%,88%,0%
O=C(Nc1ccccc1F)NC1CCN(c2ccnc(Nc3ccc(F)cc3)n2)CC1 [GSK1379800],0%,0%,0%,0%,2%,0%,18%,0%,0%,2%,0%,15%,0%,0%,7%,45%,0%,1%,16%,4%
CN1CCN(CCCNc2nccc(-c3c(-c4ccc(F)cc4)nn4cc(C(F)(F)F)ccc34)n2)CC1 [GW621581],0%,0%,12%,7%,0%,20%,19%,7%,47%,34%,62%,10%,0%,0%,13%,25%,0%,0%,8%,0%
O=c1[nH]cc(-c2ccc(N3CCOCC3)cc2)c2sc(-c3cn[nH]c3)cc12 [GSK2276055],18%,0%,17%,0%,0%,0%,17%,21%,0%,30%,4%,0%,10%,34%,10%,0%,0%,11%,0%,3%
